The whole screen tested about 2,100 compounds, of which about 770 (37%) were called active. Some of the results follow. A number with no mark means an inactive call.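 How the source made its calls: active means by-eye trace score of 1 for enhancers or -1 for inhibitors, so actives lie on both sides (some results past the limit were not filed as active); inactive means score 0, or 3 fluorescent, or 4 baseline rise.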

Chain of G protein-activated inward rectifier potassium channel 2 (Homo sapiens) + G protein-activated inward rectifier potassium channel 1 (Homo sapiens) (P48051 whole entry, looked up): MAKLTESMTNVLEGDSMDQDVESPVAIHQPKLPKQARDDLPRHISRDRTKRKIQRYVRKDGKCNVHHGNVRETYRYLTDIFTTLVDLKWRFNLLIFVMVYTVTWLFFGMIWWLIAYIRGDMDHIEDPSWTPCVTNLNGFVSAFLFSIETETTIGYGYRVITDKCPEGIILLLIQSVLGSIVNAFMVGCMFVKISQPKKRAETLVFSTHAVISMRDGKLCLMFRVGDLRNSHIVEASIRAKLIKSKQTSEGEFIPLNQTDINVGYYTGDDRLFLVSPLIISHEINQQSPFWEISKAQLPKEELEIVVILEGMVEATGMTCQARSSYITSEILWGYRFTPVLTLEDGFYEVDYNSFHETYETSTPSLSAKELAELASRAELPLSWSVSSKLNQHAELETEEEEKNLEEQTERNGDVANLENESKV
Chain of G protein-activated inward rectifier potassium channel 2 (Homo sapiens) + G protein-activated inward rectifier potassium channel 1 (Homo sapiens) (P48549 whole entry, looked up): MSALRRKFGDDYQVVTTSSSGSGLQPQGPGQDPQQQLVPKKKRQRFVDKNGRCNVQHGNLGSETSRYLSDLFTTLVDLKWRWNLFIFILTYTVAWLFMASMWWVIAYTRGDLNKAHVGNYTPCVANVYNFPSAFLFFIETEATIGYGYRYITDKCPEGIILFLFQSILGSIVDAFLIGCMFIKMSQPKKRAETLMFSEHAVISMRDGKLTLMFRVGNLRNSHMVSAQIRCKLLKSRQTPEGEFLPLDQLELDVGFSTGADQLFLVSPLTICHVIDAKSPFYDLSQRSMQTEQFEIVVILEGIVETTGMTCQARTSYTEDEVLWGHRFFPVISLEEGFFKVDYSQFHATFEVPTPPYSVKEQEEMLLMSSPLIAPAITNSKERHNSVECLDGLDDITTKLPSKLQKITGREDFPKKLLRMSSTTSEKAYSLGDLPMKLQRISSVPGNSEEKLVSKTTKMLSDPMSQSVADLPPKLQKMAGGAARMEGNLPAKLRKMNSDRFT

This assay addresses G protein-activated inward rectifier potassium channel 2 (Homo sapiens) + G protein-activated inward rectifier potassium channel 1 (Homo sapiens) (UniProt P48051+P48549). In words: GIRK1/2 thallium flux modulators, retest, confirmation, cell-based, HEK293 rmGlu8/hGIRK1/2, FluoZin-2 (AID 623911). Particulars: HEK293 rmGlu8/hGIRK1/2, thallium flux FluoZin-2; actives lie on both sides; glutamate co-added at its EC20 level.
In the case of `CC(C)(C)c1ccc(-c2n[nH]c(=S)n2C2CCCC2)cc1`, the manual score is 0.

For the compound `CN(C=O)CP(=O)(O)CCN1CCCC1=O`, the manual score was 0.

As for `S=c1nc(-c2ccc(Br)cc2)oc2c1CCCC2`, the manual score was 1 (active).

Consider `O=C(Oc1ccccc1)c1cccc(COC(=O)c2cnccn2)c1`, for which the manual score was 0.

`CC(=O)c1cccc(NC(=S)NC(=O)c2cccc(C)c2)c1`: the manual score was 0.

In the case of `CC(C)Cc1nnc(NC(=O)CSc2nc(=O)cc(N)n2-c2ccccc2)s1`, the manual score is 0.

In the case of `c1ccc(-c2nnc3n2NC(c2ccc4c(c2)OCO4)S3)cc1` (configuration not stated), the manual score was 1 (active).

On to `Cc1cc(C)cc(NC(=O)Cn2cc3c(n2)CCCCC3)c1`, for which the manual score is 1 (active).

Take `CCOc1ccc(-n2c(SCc3nc(-c4cccs4)no3)nnc2-c2ccncc2)cc1`: the manual score was 0.

For the compound `CC(C)CC(=O)NC(=S)Nc1nc(-c2cccc3ccccc23)cs1`, the manual score is 0.

`COC(=O)c1cc(=O)n(CCc2ccc(OC)cc2)c(=Nc2ccc(F)c(Cl)c2)s1`: the manual score is 0.

Take `O=C(c1cccc(F)c1)N1CCN(C(=O)c2cc(-c3ccc(Cl)cc3Cl)on2)CC1`: the manual score was 0.

Turning to `Cc1ccc(-c2nc3ccccc3o2)cc1NC(=S)NC(=O)c1cc2ccccc2o1`, the manual score was 0.

Take `CSc1nc(Sc2ccccc2)c2ccccc2n1`: the manual score was 0.

Take `Cn1cccc1/C=N/n1c(-c2ccc(C(C)(C)C)cc2)n[nH]c1=S`: the manual score was 0.

Regarding `O=C(Nc1nc2ccc(Cl)cc2s1)c1ccc(Br)o1`, the manual score was 0.

On to `CCCN1C(=O)/C(=C/c2ccc(C)s2)NC1=S`, for which the manual score was 1 (active).

With `COc1ccc(-n2ncc3c(NCc4cccs4)ncnc32)cc1`, the manual score is 0.

On to `COC(=O)c1ccc(Cl)c(NC(=O)CN2CCN(C)CC2)c1`, for which the manual score is 0.

For `CCCCn1c(-c2csc3c2CCCC3)n[nH]c1=S`, the manual score was -0.5.

Turning to `CCOC(=O)CC1=C(C(=O)OCC)C(c2cccs2)C(C#N)=C(N)O1` (configuration not stated), the manual score was 0.

With `Cc1ccc(C)c(NC(=S)NNC(=O)c2csc3c2CCCC3)c1`, the manual score was 1 (active).

As to `CCC(=O)N1c2ccc(C)cc2C2=NNC(=S)NC21O` (configuration not stated), the manual score is 0.

`CON(c1nc(Cl)nc(N(C)C)n1)S(=O)(=O)c1ccccc1Cl`: the manual score was -1 (active).

Turning to `CCCOc1ccc(/C=N/NC(=O)C(=O)Nc2ccccn2)cc1`, the manual score is 0.

Turning to `CCCc1nnc2n1N=C(c1ccc(OC)c(OC)c1)CS2`, the manual score was 0.

For `COc1ccccc1NC(=O)COc1ccc(C(F)(F)F)cc1[N+](=O)[O-]`, the manual score is 0.

As for `CCn1c(-c2cc(-c3cccc(OC)c3)nc3ccccc23)n[nH]c1=S`, the manual score is 0.

`O=C(NC(=S)Nc1nc2c(s1)CCCC2)c1ccccc1`: the manual score was 0.

Take `O=C(/C=C/c1ccccc1)NC(NC(=S)Nc1cc(Cl)ccc1Cl)C(Cl)(Cl)Cl` (configuration not stated): the manual score was 1 (active).

On to `CCOC(=O)c1c(NC(=O)CSc2nnc(Cc3csc(N)n3)n2C)sc(C)c1C`, for which the manual score was -1 (active).

On to `S=c1[nH]ccn1-c1cccc(Cl)c1`, for which the manual score was 0.

With `O=C(NN=C1c2ccccc2-c2ccccc21)c1ccccc1Br`, the manual score is 0.

Regarding `CC(Sc1nc2ccccc2c(=O)[nH]1)C(=O)O` (configuration not stated), the manual score was 0.

Turning to `CCCCN(CCCC)C(=S)NC(=O)C(C)(C)C`, the manual score is 1 (active).

Turning to `CCOC(=O)c1ccc(NC(=O)N2CCN(Cc3cccc(F)c3)CC2)cc1`, the manual score was -1 (active).

Consider `O=C(c1ccco1)N1CCN(c2ncnc3scc(-c4cccs4)c23)CC1`, for which the manual score was -1 (active).

`O=C(NC(=S)Nc1ccccc1N1CCOCC1)c1ccco1`: the manual score is 1 (active).

In the case of `Cc1nn(-c2ccccc2)c(OC(=O)c2cccs2)c1S(=O)(=O)c1ccccc1`, the manual score was 0.

Turning to `O=c1oc(-c2ccc(Br)o2)nc2ccccc12`, the manual score was 0.

On to `CC1CCCCN1CCCn1c(=S)[nH]c2ccccc2c1=O` (configuration not stated), for which the manual score is 0.

With `Cc1csc(NC(=O)C(Cc2ccccc2)n2cccc2)n1` (configuration not stated), the manual score was 0.

Take `CCOc1ccc(Br)cc1/C(C)=N\NC1=NCCN1`: the manual score was -1 (active).

On to `CCn1c(=NC(=O)CSC(C)=O)sc2ccccc21`, for which the manual score was 0.

Regarding `O=C(Nc1ccc(Cl)cc1)NC1CCCCC1Cc1ccco1` (configuration not stated), the manual score is 1 (active).

In the case of `CCOC(=O)CSc1nc2ccc(Nc3nc(N4CCOCC4)nc(N4CCOCC4)n3)cc2s1`, the manual score was 0.

On to `C/C(=N\NC(=S)NCCc1ccccc1)c1cccs1`, for which the manual score was 3.

With `CC(/C=N/n1c(-c2ccccc2)n[nH]c1=S)=C\c1ccco1`, the manual score was 0.

Regarding `CN(C)S(=O)(=O)c1cccc(NC(=S)Nc2cc(Cl)cc(Cl)c2)c1`, the manual score is 1 (active).

With `CC(Oc1ccc(Cl)cc1Cl)C(=O)NC(=S)N1CCc2ccccc21` (configuration not stated), the manual score was 1 (active).

Take `CCCCCCN1C2=NCCN2c2ccccc21`: the manual score is -1 (active).

With `CN(c1ccc(OCC(=O)OCC(=O)Nc2ccccc2F)cc1)S(=O)(=O)c1cccs1`, the manual score was 0.

Regarding `CC(C)N(CCn1c(=S)[nH]c2ccccc2c1=O)C(C)C`, the manual score is 0.

`COc1ccccc1NC(=S)NCCc1ccc(Cl)cc1`: the manual score is 0.

For the compound `CC(C)Sc1nc2c(c(=O)[nH]1)C(c1cccs1)C1=C(CC(C)(C)CC1=O)N2` (configuration not stated), the manual score was -1 (active).

On to `O=c1c2ccccc2[nH]c(=S)n1CCN1CCN(Cc2ccccc2)CC1`, for which the manual score is 0.

In the case of `O=C(c1cnn2c(C(F)(F)F)cc(-c3cccs3)nc12)N1CCN(Cc2ccccc2)CC1`, the manual score is -0.5.

Turning to `Cc1ccc2nc(NCc3ccccc3)[nH]c2c1`, the manual score is -1 (active).

On to `O=S(=O)(c1ccc(-c2nnc(SCc3nnc(-c4ccccc4)o3)o2)cc1)N1CCCC1`, for which the manual score is 0.

As to `COc1cccc(NC(=O)NCCCSC2CCCCC2)c1`, the manual score was 1 (active).

`N=c1c(C(=O)NCc2ccco2)cc2c(=O)n3ccccc3nc2n1CCc1ccccc1`: the manual score was -1 (active).

In the case of `CCOc1cc(C(=O)NCc2ccncc2)cc(OCC)c1OCC`, the manual score was 0.

For `CCOc1ccccc1NC(=O)Nc1cccc(C(C)=O)c1`, the manual score is 0.

Regarding `Cc1ccccc1C(=O)NNC(=O)C(=O)Nc1cccc(Cl)c1C`, the manual score is 1 (active).

`CCCCCCc1cc2cc(C(=O)NC)c(=N)oc2cc1O`: the manual score was 3.

`CC(C)n1c(=S)[nH]c2ccccc2c1=O`: the manual score is 1 (active).

As for `Cn1nc(C(F)(F)F)c2cc(NC(=O)OCc3ccc(F)cc3)sc21`, the manual score is 0.

The values are drawn from PubChem BioAssay AID623911 (Vanderbilt High Throughput Screening Facility, 2012).
